Assay outcomes (PubChem BioAssay)
This is a sample that favours compounds with a hit; in the whole collection about 3.1% have one here.
PLK1 PBD inh – inhibitors of human PLK1 polo-box domain binding; P53350; Potency, µM, actives largely listed as inhibitors; 360,000 tested, 2.8% active; Plk1 PBD binding of FITC phosphopeptide, fluorescence polarization; further: series mostly up to about 57 µM; nearly all actives have a fitted effect of over 65% in size
Target sequence (P53350 whole entry, looked up, the tested form may be a part): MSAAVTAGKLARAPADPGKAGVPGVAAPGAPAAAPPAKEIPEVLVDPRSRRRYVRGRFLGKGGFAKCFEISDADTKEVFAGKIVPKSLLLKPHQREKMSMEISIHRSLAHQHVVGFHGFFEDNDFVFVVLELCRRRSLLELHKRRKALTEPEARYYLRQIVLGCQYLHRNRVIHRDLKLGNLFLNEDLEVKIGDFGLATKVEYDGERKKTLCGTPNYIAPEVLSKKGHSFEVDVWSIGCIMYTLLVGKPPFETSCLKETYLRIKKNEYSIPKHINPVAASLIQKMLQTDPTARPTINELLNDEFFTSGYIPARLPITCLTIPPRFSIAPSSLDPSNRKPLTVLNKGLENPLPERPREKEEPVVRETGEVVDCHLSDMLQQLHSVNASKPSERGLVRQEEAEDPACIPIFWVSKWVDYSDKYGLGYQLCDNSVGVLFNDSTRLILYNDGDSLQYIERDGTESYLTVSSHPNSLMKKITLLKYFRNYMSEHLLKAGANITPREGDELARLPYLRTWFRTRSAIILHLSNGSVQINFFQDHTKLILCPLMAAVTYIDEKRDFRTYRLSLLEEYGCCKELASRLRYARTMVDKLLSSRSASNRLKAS
VDR inh – inhibitors of human vitamin D receptor. Potency, µM, usual class: inhibitors. VDR-SRC2-3 peptide fluorescence polarization, 2 h. P11473. 400,000 tested, 0.93% active. AID 504847
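Inhibition of the VDR/SRC2-3 peptide interaction is quantified by fluorescence polarization. Compounds (23 nl, pintool) incubate with the reagents for 2 hours at ambient room temperature.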
PI4K2A inh – PI4K2A (human) kinase inhibition; Q9BTU6; purified PI4K2A, ADP-Glo luminescence, 1 h; hits give low values; activity change, negative = inhibition, % at 76.9 µM; 420,000 tested, 0.13% active; in the data active means activity change below about -50%; inconclusive means mostly about -30% to -49%
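ADP-Glo luminescence measured ADP generated by PI4K2A enzyme (4 ug/mL before mixing) with 1.2 mM PI substrate (pre-mix) and 300 microM ATP (pre-mix). Tris pH7.5 buffer with MgCl2, Triton X-100; 1 h reaction at ambient temperature.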
KAT2A inh – inhibitors of human GCN5L2 histone acetyltransferase. GCN5L2 HAT assay, ThioGlo1 CoA-SH fluorescence. Potency, µM (highest dose often 58.9 µM), actives largely listed as inhibitors. 390,000 tested, 0.21% active
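Fluorescence readout, Ex340nm/Em540nm: ThioGlo1 (50uM final) reacts with free CoA thiol released as 20nM GCN5L2 acetylates H3(1-25) peptide (75uM) using acetyl-CoA (70uM). Compound and enzyme sat 15 min beforehand; 20 min room-temperature reaction.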
GLS inhibitor – blocks human kidney-isoform glutaminase activity | Potency, µM (series often up to 45.5 µM), most hits filed as inhibitors | GLS enzymatic activity, qHTS titration | 410,000 tested, 0.21% active | O94925
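Enzyme dispensed in phosphate buffer (45 mM, pH 8.2, 0.02% Tween-20), compounds pinned in, then 1 mM L-glutamine solution and the glutamate oxidase–HRP–Amplex Red mix added; fluorescence read immediately and again after 30 min at room temperature.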
Large screens that a line does not name were inactive. Unless noted, the call rests on the fitted dose curve; in most records, active means well fitted curve in the direction sought with a large enough effect; inconclusive means small, poorly fitted or top-dose-only effect, or another doubt; inactive means no such curve, though single readings can be large; an effect the other way counts as inactive or inconclusive.

COC(=O)[C@]12CCCCC=C1N(Cc1ccc(OC)cc1)C(=O)[C@@H]2CC(=O)N1CCCC1	none (no result: PLK1 PBD inh, VDR inh, KAT2A inh, GLS inhibitor)
CCOC(=O)c1c(/C=N/Nc2ccccc2)c2sc(C)cc2n1C	none (no result: PLK1 PBD inh, VDR inh, PI4K2A inh, GLS inhibitor)
CCC/C=C1/CCCOC(C(=O)NCC2CC2)(C(F)(F)F)C1 (stereo unspecified)	none (no result: PLK1 PBD inh, PI4K2A inh, KAT2A inh, GLS inhibitor)
Cc1ccc(F)cc1C(=O)N(Cc1ccccn1)CC1CCCO1 (stereo unspecified)	none (no result: PLK1 PBD inh, VDR inh, KAT2A inh, GLS inhibitor)
Cc1ccc(-n2c(=O)c3cc4c(=O)n(-c5ccc(C)c(C)c5)c(=O)c4c(C(=O)c4ccc(C(=O)O)cc4)c3c2=O)cc1C	PLK1 PBD inh 30µM, VDR inh inconclusive
CC(C)CCn1c(=O)c2sccc2n2c(CCCC(=O)Nc3ccc(C(C)C)cc3)nnc12	none (no result: PLK1 PBD inh)
CCOC(=O)CC1(NC(=O)C2CCC(=O)N(Cc3ccccc3F)C2)CCCCC1 (stereo unspecified)	PLK1 PBD inh 26.7µM, VDR inh inconclusive
CCCC(=O)NC(=S)Nc1cccc(NC(=O)c2ccc(Cl)cc2Cl)c1	PLK1 PBD inh 27µM
CCc1cc2c(SCC(=O)c3ccc(C)cc3)ncnc2s1	PLK1 PBD inh 30µM
COc1ccc(C=C(C#N)C(=O)c2ccccc2)cc1	PLK1 PBD inh 6.7µM (no result: VDR inh, KAT2A inh)
O=C1NC(=S)N/C1=C\c1ccc(N2CCOCC2)cc1	PLK1 PBD inh 3.77µM, VDR inh inconclusive
CC(C)CN1C(=O)C[C@]2(C(=O)N(C)c3ccc(NS(=O)(=O)C4CC4)cc32)C1c1ccccc1 (stereo partly specified)	none (no result: PLK1 PBD inh, VDR inh, KAT2A inh, GLS inhibitor)
C/C(=C(/OCCOc1ccc(Cl)cc1)c1ccc(Cl)cc1Cl)n1ccnc1	none (no result: PLK1 PBD inh, VDR inh, KAT2A inh, GLS inhibitor)
CCOC(=O)C1CCCN(C(=O)Cn2nc(C)n3c(cc4c(OC)cccc43)c2=O)C1 (stereo unspecified)	PLK1 PBD inh 27µM
Cc1ccc(-c2nc3sccn3c2Nc2ccccc2C)cc1	none (no result: PLK1 PBD inh)
COc1cc(C=C(c2nc3ccccc3s2)c2nc3ccccc3s2)cc(OC)c1O	none
COc1ccc(-c2nc(N3CCN(S(=O)(=O)c4ccc(F)cc4)CC3)c3ccccc3n2)cc1	none (no result: PLK1 PBD inh, PI4K2A inh, KAT2A inh, GLS inhibitor)
O=c1[nH]c2c(s1)C=Nc1ccccc1N2	PLK1 PBD inh 13µM
CC(C)(C)NC(=S)N1CCC2CC1c1cc(-c3ccc4c(c3)OCO4)ccc12 (stereo unspecified)	GLS inhibitor 16µM (no result: VDR inh, KAT2A inh)
CN(C)c1ccc(N2C(=O)CSC2=S)cc1	VDR inh 89µM
COc1ccc(C(=O)Nc2ccc(S(=O)(=O)Nc3cnc4ccccc4n3)cc2)cc1	none
CCn1c(SCC(=O)Nc2ccccc2Br)nnc1-c1cnccn1	PLK1 PBD inh 21µM
C[N+](C)(C)CCC(=O)N1C/C(=C/c2ccccc2)C(=O)/C(=C\c2ccccc2)C1	VDR inh 79µM (no result: KAT2A inh)
O=C(CC1SC(=O)N(c2ccccc2)C1=O)Nc1ccc(Cl)cc1 (stereo unspecified)	PLK1 PBD inh 11µM, VDR inh 40µM, GLS inhibitor 11µM
CC(=O)N1CCc2cc(S(=O)(=O)NCCC(=O)Nc3cc(C)cc(C)c3)ccc21	none
CCOc1c(O)ccc(/C=C2\SC(=S)NC2=O)c1[N+](=O)[O-]	PLK1 PBD inh 30µM, VDR inh inconclusive
COc1ccc(N/C=C2\CCc3ccccc3C2=O)cc1	PI4K2A inh -66
Cc1ccc(NC(=S)NNc2ccc([N+](=O)[O-])cc2S(=O)(=O)Nc2ccccc2C(=O)O)cc1C	PLK1 PBD inh 27µM, VDR inh 40µM, KAT2A inh inconclusive, GLS inhibitor inconclusive
CC(=O)c1ccc(NC(=O)C(Cc2ccccc2)n2cccc2)cc1 (stereo unspecified)	PLK1 PBD inh 13.4µM, VDR inh inconclusive, GLS inhibitor inconclusive
O=C(CN1C(=O)/C(=C2/SC(=S)N(CCS(=O)(=O)O)C2=O)c2ccccc21)Nc1cccc(Br)c1	PLK1 PBD inh 27µM, VDR inh inconclusive, KAT2A inh inconclusive
c1csc(-c2nn3c(Cn4nnc5ccccc54)nnc3s2)c1	none
C=CCN1c2ccccc2Sc2cnccc21	none (no result: VDR inh, KAT2A inh)
CCC(=O)N1c2ccccc2CC1C(=O)NCc1cccc(C)c1 (stereo unspecified)	none (no result: PLK1 PBD inh)
COCCOc1ccc(C(F)(F)F)cc1Nc1nc2ccccc2o1	PLK1 PBD inh 6.7µM, VDR inh inconclusive
COC(=O)[C@]12C[C@H](CC(=O)NCc3ccc(OC)c(OC)c3)C(=O)N(Cc3cccc4ccccc34)C1=C[C@H](COCc1ccccc1)O[C@@H]2C	none (no result: PLK1 PBD inh, VDR inh, KAT2A inh, GLS inhibitor)
CCCCCn1c(SCCN2CCOCC2)nc2c1c(=O)[nH]c(=O)n2C	PLK1 PBD inh 30µM
